Laboratory results reported in publication PMC5540273 (PLoS ONE, 2017).

What follows are compounds tested on AURKA. Conditions: concentration: 1 μM, replicates: in singlicate; n = 1.
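Also: KINOMEscan kinase panel screen.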

Q: For `O=C(Nc1n[nH]c2cc(-c3ccccc3F)ccc12)C1CC1` [SB-733371], which “%Inh” value is on record?
A: 16%

Q: With `CC(C)(C)c1ccc(C(=O)Nc2cn3cc(-c4ccccc4)ccc3n2)cc1` as the compound, how does the “%Inh” value read?
A: 48%

Q: For `Nc1ncnc2c1ncn2-c1cccc2ccccc12` [SKF-97184], which “%Inh” value is on record?
A: 0%

Q: For `CCCC(=O)Nc1n[nH]c2ncc(-c3cccc4ccccc34)cc12` [SB-642057], which “%Inh” value is on record?
A: 6%

Q: How did the “%Inh” value turn out when `Cc1cccc(-c2nc(Nc3ccc4c(cnn4C)c3)c3ccccc3n2)n1` [GW876731] was run?
A: 24%

Q: How did the “%Inh” value turn out when `COC(=O)c1c(-c2ccccc2)c2cc(Br)ccc2c(=O)n1Cc1ccc(NC(=O)CCC(=O)O)cc1` was run?
A: 0%

Q: Which “%Inh” value does the source give for `O=C1NC(=O)C(c2ccccc2)=C1Nc1cccc(O)c1` [SB-390534] here?
A: 12%

Q: Which “%Inh” value does the source give for `CCCNC(=O)Nc1ccc(Oc2ncnc3ccn(C)c23)cc1` here?
A: 7%

Q: `COc1cc2nccc(Nc3cccc(Oc4ccccc4)c3)c2cc1OC.Cl` [GW284543] was tested. Which “%Inh” value did it give?
A: 5%

Q: Which “%Inh” value does the source give for `COc1cc2ncn(-c3cc(OCCCc4ccccc4)c(C(N)=O)s3)c2cc1OC` [GSK205189] here?
A: 0%

Q: For `CCn1c(-c2ccoc2)nc2cnccc21` [SB-733887], which “%Inh” value is on record?
A: 16%

Q: For `COc1ccc(-c2coc3ccc(-c4nnc(SCc5cccc(C#N)c5)o4)cc23)cc1`, which “%Inh” value is on record?
A: 22%

Q: Which “%Inh” value does the source give for `COC(=O)c1c(-c2ccccc2)c2cc(C)ccc2c(=O)n1Cc1ccccc1` here?
A: 0%

Q: Which “%Inh” value does the source give for `CCc1nc(-c2cccc(C)c2)c(-c2ccncc2)s1` here?
A: 0%

Q: Which “%Inh” value does the source give for `Cc1ccc(Oc2ccc(Nc3ncnc4cc[nH]c34)cc2C)cn1` here?
A: 20%

Q: How did the “%Inh” value turn out when `COc1cccc(C2=C(N(C)c3ccccc3)C(=O)NC2=O)c1` [SB-334865] was run?
A: 11%

Q: For `COc1ccc(-n2cnc3c(N)ncnc32)cc1` [SKF-97236], which “%Inh” value is on record?
A: 0%

Q: Which “%Inh” value does the source give for `Cc1c(Cn2c(C)nn3c(=O)cc(N4CCO[C@H](C)C4)nc23)cccc1C(F)(F)F` [GSK2373690] here?
A: 0%

Q: With `COc1cc(Nc2nccc(N3CCC(NC(=O)C(C)c4ccc(Cl)cc4)C3)n2)cc(OC)c1OC` (stereo not shown) [GSK1379757] as the compound, how does the “%Inh” value read?
A: 52%

Q: Which “%Inh” value does the source give for `COc1cc2ncn(-c3cc(OCc4ccc(S(C)(=O)=O)cc4)c(C(N)=O)s3)c2cc1OC` [GW869979] here?
A: 0%

Q: For `Cc1nnc(-c2ccc(C)c(-c3ccc(C(=O)O)cc3)c2)o1` [GW608005], which “%Inh” value is on record?
A: 0%

Q: With `COc1ccc(-c2cc3c(C)nc(N)nc3n([C@H]3CC[C@H](O)CC3)c2=O)cn1` as the compound, how does the “%Inh” value read?
A: 0%
